Data taken from the OligoGym collection.

These sequences were tested against APOL1 (assay: pooled miR-30 sensor sort-seq; sequence = guide strand). Details: shRNA.
Also: reference of the scale not given here.

Q: For TTTGAGGATCTCCAGTATCTGT, which sensor-assay potency score (higher = more potent) is on record?
A: -1.27

Q: With TTAGTCTAAAGTAAACTGCTTC as the sequence, how does the sensor-assay potency score (higher = more potent) read?
A: -0.132

Q: With TAGCTTCTCCTCCAGCTCCTGA as the sequence, how does the sensor-assay potency score (higher = more potent) read?
A: -0.925

Q: For TATCCAACTGTTCTAACTCTTG, which sensor-assay potency score (higher = more potent) is on record?
A: -1.08

Q: For TTTGTTGCACCCTCGCTCCAGC, which sensor-assay potency score (higher = more potent) is on record?
A: -0.393

Q: Which sensor-assay potency score (higher = more potent) does the source give for TTGTCTTGCAAGGTTGTCCAGA here?
A: -0.407

Q: For TTTTGTTGCACCCTCGCTCCAG, which sensor-assay potency score (higher = more potent) is on record?
A: -0.279

Q: With TCAAGCTCACTTTTCAACCGAG as the sequence, how does the sensor-assay potency score (higher = more potent) read?
A: -0.112

Q: How did the sensor-assay potency score (higher = more potent) turn out when TAACTCTTGGGCTTTCTCCATT was run?
A: -0.755

Q: How did the sensor-assay potency score (higher = more potent) turn out when TATCGTGCCAGTTTTTGTCTTT was run?
A: -0.367

Q: How did the sensor-assay potency score (higher = more potent) turn out when TTCATTAACCCTCTCCACCTGT was run?
A: -0.144

Q: For TTGTCTTTCATGATCATTTGTC, which sensor-assay potency score (higher = more potent) is on record?
A: 0.325

These sequences were tested against APTX in the same assay as above. Details: shRNA.

Q: Which sensor-assay potency score (higher = more potent) does the source give for TGGAAGTCTGATTCGCTGGTGC here?
A: -0.603

Q: Which sensor-assay potency score (higher = more potent) does the source give for TATAGAATCACTGTTGCCTGAT here?
A: 0.198

Q: With TATCAGTGATCTTGGTCTCTGG as the sequence, how does the sensor-assay potency score (higher = more potent) read?
A: -0.564

Q: How did the sensor-assay potency score (higher = more potent) turn out when TTGCTGTCGAGAACATTTCTTA was run?
A: -0.631

Q: Which sensor-assay potency score (higher = more potent) does the source give for TTTCTTATCAGTGATCTTGGTC here?
A: -0.281

Q: For TTATCAGTGATCTTGGTCTCTG, which sensor-assay potency score (higher = more potent) is on record?
A: -0.647

Q: How did the sensor-assay potency score (higher = more potent) turn out when TCAGTGATCTTGGTCTCTGGGC was run?
A: -0.249
